Test results reported in PubChem BioAssay (EPA / NIEHS).
Active and inactive are the calls of the source. Rule for the calls: active = hit-call score of the fitted dose curve at least 0.9, where 1 is the maximum; inactive = score below 0.9.

Legend:
Details in all cases: mRNA level, 48 h; actives raise or lower the signal
BCL2L11 (gene 10018) = assay: LTEA_HepaRG_BCL2L11: Life Technologies and Expression Analysis (LTEA) Assay for Bcl-2 (BCL2L11) gene using HepaRG (AID 2283473)
Method in brief: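 Human hepatic HepaRG cultures are treated 48 h with test chemicals (maximum 100 uM, 0.5% DMSO vehicle). Expression of BCL2L11 is measured by qRT-PCR against ACTB, GAPDH and POLR2A, with activity in either direction scored relative to vehicle.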

[1] = read-out: Apolipoprotein A-V (APOA5) gene, APOA5 (gene 116519); assay: LTEA_HepaRG_APOA5: Life Technologies and Expression Analysis (LTEA) Assay for Apolipoprotein A-V (APOA5) gene using HepaRG (AID 2283474)
Method in brief: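 Concentration-response of APOA5 expression in HepaRG: eight half-log doses to 100 uM, 48 h, qRT-PCR normalized to ACTB/GAPDH/POLR2A, bidirectional fitting with 0.5% DMSO as baseline.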

[2] = read-out: Cytochrome P450 (CYP24A1), CYP24A1 (gene 1591); assay: LTEA_HepaRG_CYP24A1: Life Technologies and Expression Analysis (LTEA) Assay for Cytochrome P450 (CYP24A1) using HepaRG (AID 2283478)
Method in brief: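 Gene expression of CYP24A1 by TaqMan qRT-PCR in HepaRG after 48 h treatment, highest concentration 100 uM; activity fitted in both directions relative to DMSO vehicle.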

[3] = read-out: Cytochrome P450 (CYP1A2), CYP1A2 (gene 1544); assay: LTEA_HepaRG_CYP1A2: Life Technologies and Expression Analysis (LTEA) Assay for Cytochrome P450 (CYP1A2) using HepaRG (AID 2283479);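 for AC50: TaqMan qRT-PCR transcript level normalized to ACTB GAPDH and POLR2A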
Method in brief: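 In duplicate wells, HepaRG cultures maintained in 0.5% DMSO were treated 48 h across an 8-point, half-log series topping at 100 uM; phenobarbital (1 mM) served as induction control. Expression was read by qRT-PCR.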

[4] = read-out: cysteine-aspartic acid protease (CASP8), CASP8 (gene 841); assay: LTEA_HepaRG_CASP8: Life Technologies and Expression Analysis (LTEA) Assay for cysteine-aspartic acid protease (CASP8) using HepaRG (AID 2283480)
Method in brief: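 Differentiated HepaRG cells in serum-free induction medium, 48 h exposure, eight-point half-log series from 100 uM in 0.5% DMSO, duplicates. CASP8 mRNA by qRT-PCR, normalized to ACTB, GAPDH, POLR2A; bidirectional fit versus DMSO.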

[5] = read-out: Cytochrome P450 (CYP2B6), CYP2B6 (gene 1555); assay: LTEA_HepaRG_CYP2B6: Life Technologies and Expression Analysis (LTEA) Assay for Cytochrome P450 (CYP2B6) using HepaRG (AID 2283481)
Method in brief: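 Human HepaRG, 48 h dosing, 0.5% DMSO vehicle, top dose 100 uM. CYP2B6 transcript by qRT-PCR, housekeeping-normalized, bidirectional curve fit.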

[6] = read-out: Cytochrome P450 2C19 (Homo sapiens) (UniProt P33261); assay: LTEA_HepaRG_CYP2C19: Life Technologies and Expression Analysis (LTEA) Assay for CYP2C19 using HepaRG (AID 2283482)
Method in brief: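 Endpoint: CYP2C19 mRNA change, bidirectional fit vs 0.5% DMSO. Cells: HepaRG, 48 h exposure, eight-point series topping at 100 uM. Quantitation: qRT-PCR normalized to ACTB, GAPDH, POLR2A.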

CYP2C8 (gene 1558) = assay: LTEA_HepaRG_CYP2C8: Life Technologies and Expression Analysis (LTEA) Assay for CYP2C8 using HepaRG (AID 2283483)
Method in brief: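 Differentiated HepaRG cells in serum-free induction medium exposed 48 h in duplicate to 8 half-log concentrations from 100 uM in 0.5% DMSO. CYP2C8 mRNA by qRT-PCR normalized to ACTB, GAPDH, POLR2A; bidirectional fit versus DMSO.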

CYP2C9 (gene 1559) = assay: LTEA_HepaRG_CYP2C9: Life Technologies and Expression Analysis (LTEA) Assay for CYP2C9 using HepaRG (AID 2283484)
Method in brief: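 Differentiated human HepaRG cells in serum-free induction medium were exposed 48 h to chemicals in 8-point half-log series from 100 uM (0.5% DMSO), in duplicate. CYP2C9 mRNA was measured by qRT-PCR, normalized to ACTB/GAPDH/POLR2A, with bidirectional fitting versus DMSO.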

CYP4A11 (gene 1579) = assay: LTEA_HepaRG_CYP4A11: Life Technologies and Expression Analysis (LTEA) Assay for CYP4A11 using HepaRG (AID 2283486)
Method in brief: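 Human hepatic HepaRG cultures receive duplicate 48 h exposures across a concentration-response series topping at 100 uM. Expression changes in CYP4A11 are measured by qRT-PCR relative to DMSO controls.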

[7] = read-out: Cytochrome P450 3A4 (Homo sapiens) (UniProt P08684); assay: LTEA_HepaRG_CYP3A4: Life Technologies and Expression Analysis (LTEA) Assay for CYP3A4 using HepaRG (AID 2283487)
Method in brief: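 HepaRG, 48 h exposure, 8-pt CRC from 100 uM (half-log), 0.5% DMSO, duplicates; serum-free induction medium. Readout: CYP3A4 mRNA, qRT-PCR, ACTB/GAPDH/POLR2A normalization. Bidirectional fit vs DMSO.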

[8] = read-out: DNA damage-inducible transcript 3 (DDIT3), DDIT3 (gene 1649); assay: LTEA_HepaRG_DDIT3: Life Technologies and Expression Analysis (LTEA) Assay for DNA damage-inducible transcript 3 (DDIT3) using HepaRG (AID 2283488)
Method in brief: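 Changes in DDIT3 transcript, in either direction relative to 0.5% DMSO vehicle, were quantified by TaqMan qRT-PCR after 48 h chemical exposure of HepaRG cells at 8 concentrations, maximum 100 uM.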

[9] = read-out: Pro-epidermal growth factor (Homo sapiens) (UniProt P01133); assay: LTEA_HepaRG_EGF: Life Technologies and Expression Analysis (LTEA) Assay for Epidermal growth factor (EGF) using HepaRG (AID 2283489)
Method in brief: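 Concentration-response mRNA assay: HepaRG cells dosed 48 h (max 100 uM, 0.5% DMSO), EGF measured by qRT-PCR and normalized to ACTB/GAPDH/POLR2A.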

[10] = read-out: Ezrin (EZR), EZR (gene 7430); assay: LTEA_HepaRG_EZR: Life Technologies and Expression Analysis (LTEA) Assay for Ezrin (EZR) using HepaRG (AID 2283491)
Method in brief: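 Read-out is EZR transcript level by qRT-PCR, normalized to three housekeeping genes and fitted bidirectionally against the DMSO control. Human HepaRG cells received test chemicals for 48 h at eight half-log concentrations up to 100 uM in 0.5% DMSO.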

[11] = read-out: Cytochrome P450 3A7 (Homo sapiens) (UniProt P24462); assay: LTEA_HepaRG_CYP3A7: Life Technologies and Expression Analysis (LTEA) Assay for CYP3A7 using HepaRG (AID 2283492)
Method in brief: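 qRT-PCR of CYP3A7 in HepaRG lysates after 48 h treatment; concentration-response (8 points, max 100 uM) analysed bidirectionally relative to 0.5% DMSO controls.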

[12] = read-out: Apoptosis regulator Bcl-2 (Homo sapiens) (UniProt P10415); assay: LTEA_HepaRG_BCL2: Life Technologies and Expression Analysis (LTEA) Assay for Bcl-2 gene using HepaRG (AID 2283475);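 note: BCL2 transcript by TaqMan qRT-PCR normalised to ACTB GAPDH and POLR2A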
Method in brief: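 Expression change of BCL2 mRNA in HepaRG after 48 h dosing, quantified by TaqMan qRT-PCR against three endogenous controls. Concentration-response used eight points up to 100 uM, vehicle 0.5% DMSO.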

CYP2E1 (gene 1571) = assay: LTEA_HepaRG_CYP2E1: Life Technologies and Expression Analysis (LTEA) Assay for CYP2E1 using HepaRG (AID 2283485)
Method in brief: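 Differentiated HepaRG cells were treated in duplicate for 48 h with chemicals in 0.5% DMSO, from 100 uM downward in half-log dilutions. RNA was then analysed by qRT-PCR for CYP2E1 induction or loss.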

Measured: AC50

Sequence of Cytochrome P450 3A4 (Homo sapiens) (P08684 whole entry, looked up): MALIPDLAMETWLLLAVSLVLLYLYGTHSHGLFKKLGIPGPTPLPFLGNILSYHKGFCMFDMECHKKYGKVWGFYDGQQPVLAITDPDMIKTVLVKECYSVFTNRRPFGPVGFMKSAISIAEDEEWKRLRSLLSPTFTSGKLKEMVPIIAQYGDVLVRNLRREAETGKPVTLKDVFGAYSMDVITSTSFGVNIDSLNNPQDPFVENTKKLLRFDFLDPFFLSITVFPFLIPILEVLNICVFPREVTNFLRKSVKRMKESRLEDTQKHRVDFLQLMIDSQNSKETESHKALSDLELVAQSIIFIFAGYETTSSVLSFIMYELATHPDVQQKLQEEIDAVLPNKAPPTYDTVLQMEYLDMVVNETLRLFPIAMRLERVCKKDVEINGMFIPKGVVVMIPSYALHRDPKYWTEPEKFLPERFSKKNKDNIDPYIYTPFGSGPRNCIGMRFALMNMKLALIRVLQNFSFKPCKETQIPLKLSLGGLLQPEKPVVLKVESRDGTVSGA
Sequence of Cytochrome P450 3A7 (Homo sapiens) (P24462 whole entry, looked up): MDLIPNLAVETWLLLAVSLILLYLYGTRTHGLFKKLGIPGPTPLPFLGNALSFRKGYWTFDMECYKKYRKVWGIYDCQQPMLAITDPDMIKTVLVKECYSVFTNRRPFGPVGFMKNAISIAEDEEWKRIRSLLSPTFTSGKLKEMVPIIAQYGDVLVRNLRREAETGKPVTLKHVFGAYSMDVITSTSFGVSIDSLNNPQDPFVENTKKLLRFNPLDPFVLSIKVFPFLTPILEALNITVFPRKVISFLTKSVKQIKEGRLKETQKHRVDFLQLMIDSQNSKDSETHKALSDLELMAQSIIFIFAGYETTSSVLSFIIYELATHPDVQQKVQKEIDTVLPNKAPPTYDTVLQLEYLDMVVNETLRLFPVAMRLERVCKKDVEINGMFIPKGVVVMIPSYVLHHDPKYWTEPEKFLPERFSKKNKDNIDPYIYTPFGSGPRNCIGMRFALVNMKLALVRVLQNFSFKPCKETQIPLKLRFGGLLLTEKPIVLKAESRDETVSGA
Sequence of Cytochrome P450 2C19 (Homo sapiens) (P33261 whole entry, looked up): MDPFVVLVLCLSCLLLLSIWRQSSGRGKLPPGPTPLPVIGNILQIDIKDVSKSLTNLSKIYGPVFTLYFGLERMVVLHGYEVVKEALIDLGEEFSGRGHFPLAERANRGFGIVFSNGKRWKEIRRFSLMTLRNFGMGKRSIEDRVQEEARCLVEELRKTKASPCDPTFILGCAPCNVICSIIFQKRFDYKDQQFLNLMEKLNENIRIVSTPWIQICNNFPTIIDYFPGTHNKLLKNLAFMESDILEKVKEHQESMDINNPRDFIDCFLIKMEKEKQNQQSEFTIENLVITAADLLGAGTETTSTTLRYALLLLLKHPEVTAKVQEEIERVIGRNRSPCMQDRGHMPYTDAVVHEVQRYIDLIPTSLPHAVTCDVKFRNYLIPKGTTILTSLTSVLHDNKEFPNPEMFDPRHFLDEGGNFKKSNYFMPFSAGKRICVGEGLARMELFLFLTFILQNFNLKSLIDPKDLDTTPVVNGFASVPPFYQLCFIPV
Sequence of Apoptosis regulator Bcl-2 (Homo sapiens) (P10415 whole entry, looked up): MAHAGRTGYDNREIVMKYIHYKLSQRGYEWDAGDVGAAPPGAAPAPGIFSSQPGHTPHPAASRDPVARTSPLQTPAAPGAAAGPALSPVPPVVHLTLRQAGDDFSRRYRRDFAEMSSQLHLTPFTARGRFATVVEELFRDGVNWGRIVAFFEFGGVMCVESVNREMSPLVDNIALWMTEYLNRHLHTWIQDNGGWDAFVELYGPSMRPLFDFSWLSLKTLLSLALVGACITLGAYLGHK

CCCOC(=O)c1ccc(C(=O)OCCC)nc1
active: [3] 50 µM
inactive: BCL2L11 (gene 10018) | [1] | [2] | [4] | [5] | [6] | CYP2C8 (gene 1558) | CYP2C9 (gene 1559) | CYP4A11 (gene 1579) | [7] | [8] | [9] | [10] | [11]

CN(C)C(=O)Nc1ccc(Cl)c(Cl)c1
inactive: BCL2L11 (gene 10018) | [1] | [2] | [4] | CYP2C8 (gene 1558) | CYP2C9 (gene 1559) | CYP4A11 (gene 1579) | [7] | [8] | [9] | [10] | [11]
active: [3] 30 µM | [5] 10.9 µM | [6] 28.7 µM

O=C(Nc1ccc([N+](=O)[O-])cc1Cl)c1cc(Cl)ccc1O
active: [1] 4.26 µM | [12] 3.54 µM | [3] 0.744 µM | [4] 12 µM | [5] 3.89 µM | [6] 2.22 µM | CYP2C8 (gene 1558) 3.94 µM | CYP2C9 (gene 1559) 3.21 µM | CYP2E1 (gene 1571) 2.07 µM | CYP4A11 (gene 1579) 3.41 µM | [8] 3.35 µM | [9] 12.1 µM
inactive: [2]

CCCCOCCOCCOCc1cc2c(cc1CCC)OCO2
inactive: BCL2L11 (gene 10018) | [1] | [2] | [4] | CYP4A11 (gene 1579) | [8] | [9]
active: [3] 16.5 µM | [5] 2.28 µM | [6] 5.73 µM | CYP2C8 (gene 1558) 4.61 µM | CYP2C9 (gene 1559) 3.39 µM

CCN(CC)C(=O)c1cccc(C)c1
inactive: BCL2L11 (gene 10018) | [1] | [2] | [3] | [4] | CYP4A11 (gene 1579) | [8] | [9] | [10]
active: [5] 3.4 µM | [6] 12.9 µM | CYP2C8 (gene 1558) 9.19 µM | CYP2C9 (gene 1559) 3.56 µM | CYP2E1 (gene 1571) 13.4 µM

C#C[C@]1(O)CC[C@H]2[C@@H]3CCC4=CC(=O)CC[C@@H]4[C@H]3CC[C@@]21CC
inactive: BCL2L11 (gene 10018) | [1] | [2] | [3] | [4] | [5] | CYP2C8 (gene 1558) | CYP2C9 (gene 1559) | [7] | [8] | [9]
active: [6] 5.47 µM | CYP2E1 (gene 1571) 0.00149 µM | CYP4A11 (gene 1579) 0.0276 µM

CCOC(=O)NCCOc1ccc(Oc2ccccc2)cc1
inactive: BCL2L11 (gene 10018) | [2] | [4] | [9] | [10] | [11]
active: [1] 85.8 µM | [3] 84.5 µM | [5] 81.4 µM | [6] 81.6 µM | CYP2C8 (gene 1558) 81.1 µM | CYP2C9 (gene 1559) 80 µM | CYP4A11 (gene 1579) 84.1 µM | [7] 87.8 µM | [8] 89 µM

CC(=O)[C@H]1CC[C@H]2[C@@H]3CCC4=CC(=O)CC[C@]4(C)[C@H]3CC[C@]12C
active: BCL2L11 (gene 10018) 12.8 µM | [1] 34 µM | [3] 25.4 µM | [4] 82.2 µM | [5] 32.6 µM | [6] 39.6 µM | CYP2C8 (gene 1558) 37.2 µM | CYP2C9 (gene 1559) 38.5 µM | CYP4A11 (gene 1579) 31.1 µM | [7] 36 µM | [8] 27.2 µM | [9] 82 µM | [11] 30.1 µM
inactive: [2]
